# Screening data (PubChem BioAssay)
# Rows were chosen to be rich in hits. Some 0.79% of all compounds tested hit in one or more screens of this group.
# LANA-H2B inh: blockers of LANA interaction with H2A/H2B – biochemical, FP readout, HTS, primary screen; cell-free LANA-H2A/H2B peptide, fluorescence polarization; AID 2629, 2010; 0.6% of 320,000 active; Protein LANA1 (Human herpesvirus 8 type P (isolate GK18)), Q9QR71; inhibition, % (no concentration beside the values); in the data active = inhibition mostly above about 10%, no sharp cut-off; inactive = mostly below about 6.7%
# Target sequence (Q9QR71 whole entry, looked up): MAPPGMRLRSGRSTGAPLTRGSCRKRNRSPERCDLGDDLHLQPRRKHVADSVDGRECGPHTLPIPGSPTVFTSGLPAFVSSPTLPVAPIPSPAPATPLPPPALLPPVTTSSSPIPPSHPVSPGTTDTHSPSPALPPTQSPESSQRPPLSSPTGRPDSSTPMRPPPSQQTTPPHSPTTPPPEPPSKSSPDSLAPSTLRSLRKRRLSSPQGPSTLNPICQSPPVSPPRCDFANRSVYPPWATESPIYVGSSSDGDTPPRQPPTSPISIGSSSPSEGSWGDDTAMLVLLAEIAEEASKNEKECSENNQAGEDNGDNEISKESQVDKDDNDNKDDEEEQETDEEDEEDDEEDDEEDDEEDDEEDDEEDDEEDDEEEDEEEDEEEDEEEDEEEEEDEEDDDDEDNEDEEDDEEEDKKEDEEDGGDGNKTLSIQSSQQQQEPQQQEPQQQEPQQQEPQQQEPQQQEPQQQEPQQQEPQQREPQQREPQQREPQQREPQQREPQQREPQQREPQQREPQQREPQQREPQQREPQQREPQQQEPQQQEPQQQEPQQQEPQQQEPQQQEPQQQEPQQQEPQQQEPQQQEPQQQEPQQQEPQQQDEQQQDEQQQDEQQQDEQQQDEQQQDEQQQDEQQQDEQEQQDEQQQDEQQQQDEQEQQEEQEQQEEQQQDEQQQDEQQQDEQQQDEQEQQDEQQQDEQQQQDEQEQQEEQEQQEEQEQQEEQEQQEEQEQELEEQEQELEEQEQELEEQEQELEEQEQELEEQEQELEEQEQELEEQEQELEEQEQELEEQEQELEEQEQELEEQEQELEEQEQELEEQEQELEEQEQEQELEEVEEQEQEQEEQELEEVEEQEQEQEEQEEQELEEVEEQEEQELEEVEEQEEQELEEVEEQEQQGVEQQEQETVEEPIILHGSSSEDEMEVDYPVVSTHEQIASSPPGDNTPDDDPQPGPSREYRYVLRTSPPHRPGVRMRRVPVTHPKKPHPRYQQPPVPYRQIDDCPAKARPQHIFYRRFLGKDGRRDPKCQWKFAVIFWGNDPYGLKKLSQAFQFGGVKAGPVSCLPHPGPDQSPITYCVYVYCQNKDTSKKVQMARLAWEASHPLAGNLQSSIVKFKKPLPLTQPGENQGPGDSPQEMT
# iPSC survival up: enhancers of single-cell hiPSC survival, primary screen, ATPlite luminescence. AID 602274, 2012. survival enhancement, % at 20 µM. 0.044% of 360,000 active. 100% = ROCK inhibitor wells, 0% = DMSO; in the data active = survival enhancement above about 18%;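 also: cells exposed to compounds for 16 hours before the ATP read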
# DAGLB inh: DAGLB lipase inhibitors, primary screen, biochemical, fluorescence, HTS | Diacylglycerol lipase-beta (Homo sapiens), Q8NCG7 | HEK293T DAGLB membrane lysate, EnzChek fluorogenic substrate | inhibition, % at 5.17 µM | 0.059% of 340,000 active; in the data active = inhibition above about 34%;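 also: 0% = enzyme with vehicle and 100% = wells lacking enzyme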
# HDAC3 inhib: HDAC3 deacetylase inhibitors, primary screen, biochemical, fluorescence, cell-free homogeneous; Histone deacetylase 3 (Homo sapiens), O15379; recombinant HDAC3, fluorogenic peptide/trypsin coupled; inhibition, % at 8.3 µM; 0.15% of 320,000 active; AID 2718, 2010; in the data active = inhibition above about 26%, passing the limit was not always enough
# The depositor's hits bear a star; . = no result shown; + = active, no number.
SMILES,LANA-H2B inh,iPSC survival up,DAGLB inh,HDAC3 inhib
CCCN(CC(=O)Nc1ccccc1OC)C(=O)C1=COCCO1,3,0,0,-2
C=CCNC(=S)NNC(=O)c1ccc(OCC(C)C)cc1,19*,-2,2,0
CCOc1ccccc1N,23*,-2,-2,0
C/C=C/C=C/C(=O)N1CC2(CC(c3cccc(NC(=O)CCCCC)c3)=NO2)C[C@H]1C(N)=O (stereo partly specified),-2,0,0,61*
CC(C)NC(=O)c1ccc(NC(=O)CC2SC(N3CCCCC3)=NC2=O)cc1 (stereo unspecified),-4,-3,4,-2
COc1ccccc1NC(=O)C(=O)N/N=C(\C)CC(=O)Nc1ccccn1,24*,1,-3,-4
CC(C)(C)OC(=O)NCCCCCc1cn([C@@H](CO)C(=O)NCCCCCCCCCCC(=O)N2CCN(C(=O)OC(C)(C)C)CC2)nn1,-2,-3,-1,31*
CCC(C)N(C(=O)Cn1nnc2ccccc21)C(C(=O)Nc1ccc(F)cc1)c1cccc(OC)c1 (stereo unspecified),0,0,2,11
COC(=O)c1cc(NC(=S)NC(=O)c2ccccc2)ccc1N1CCOCC1,-16,0,-1,2
COc1ccc(NC(=O)c2[nH]c(C)c(C(C)=O)c2C)cc1,-4,0,-2,5
Cc1ccc(S(=O)(=O)N(C)c2ccc(C(=O)NCC(c3ccco3)N(C)C)cc2)cc1 (stereo unspecified),35*,0,1,-1
N#CCCn1cnc2c(=S)nc[nH]c21,9.9*,-1,-1,6
CN(CC(=O)Nc1cccc(F)c1)C(=O)CN1C(=O)NC2(CCCC2)C1=O,-7,-1,-7,-2
Cc1occc1C(=O)N(Cc1nc(-c2ccccc2)no1)C(C)C,16*,0,-3,7
O=C1c2cccc3c(N4CCCCC4)ccc(c23)C(=O)N1c1ccccn1,32*,5,-1,-4
CCOC(=O)N1C(=O)[C@@](CC)(c2ccccc2)N1C(=O)OCC,1,-3,2,35*
CC/C=C/C(=O)N1CC2(CC(c3cccc(NC(=O)CCCCC)c3)=NO2)C[C@H]1C(N)=O (stereo partly specified),1,0,0,4
Cc1sc2ncnc(-n3cnc4ccccc43)c2c1C,83*,2,-2,-8
Cc1nc(C)c(-c2ccc(SCC(=O)Nc3cccc(Cl)c3C)nn2)s1,-3,0,-2,-4
O=C(O)c1ccccc1NS(=O)(=O)c1ccc(NN=Cc2cccc(Cl)c2)c([N+](=O)[O-])c1,5,3,17,7
Cc1cccc(OCCCC(=O)Nc2ccc(S(=O)(=O)Nc3nccs3)cc2)c1C,4,0,5,8
COc1ccc(-c2nn(CCC(=O)O)cc2/C=N/NC(N)=S)cc1,19*,0,0,.
O=C(N/N=C/c1cccs1)C(=O)N1CCCC1,15*,2,-1,5
CC(=O)c1ccc(S(=O)(=O)Nc2c(C)nn(C)c2C)cc1,.,0,-3,.
O=C(C[n+]1ccccc1)Nc1ccccc1Br,-1,0,.,-2
SMILES,LANA-H2B inh,iPSC survival up,DAGLB inh,HDAC3 inhib
O=C(COc1coc(CN2CCN(c3ccccc3F)CC2)cc1=O)NCC1CCCO1 (stereo unspecified),1,1,2,.
Cc1ccc(SCCCCN2CCNCC2)cc1,18*,0,-2,4
OC(c1ccc(F)c(F)c1)c1nc(-c2ccc3c(c2)OCO3)cs1 (stereo unspecified),.,0,.,.
C[C@@H]1CN([C@H](C)CO)C(=O)c2cccc(NC(=O)NC3CCCCC3)c2O[C@@H]1CN(C)C(=O)Nc1ccc(C(F)(F)F)cc1,0,0,2,28*
O=C(CCc1ccccc1)Nc1ccccc1C(F)(F)F,32*,4,1,2
CCSc1cnn(-c2ccccc2)c(=O)c1SCC,-5,-1,3,-4
O=C(O)C1Nc2c(C(=O)N3CCOCC3)cccc2C2C=CCC12 (stereo unspecified),0,1,0,-3
CC(OC(=O)c1ccc2c(=O)n3c(nc2c1)CCC3)C(=O)Nc1ccc(C(N)=O)cc1 (stereo unspecified),.,26*,-2,.
COc1ccc(N2C(=O)C(Cl)=C(Nc3ccc(OC)cc3OC)C2=O)cc1,4,0,4,0
CN1CCN(C2=C(NS(=O)(=O)c3cccs3)C(=O)c3ccccc3C2=O)CC1,0,0,2,.
COc1ccccc1C/C(N)=N/OC(=O)COc1cccc(C)c1C,+,0,-14,4
COc1ccc(C2CC(=O)N3CN(c4ccc(C)c(Cl)c4)CSC3=C2C#N)cc1OC (stereo unspecified),-4,1,2,43*
CN1CCN(C(c2ccccc2)c2ccccc2)CC1,0,0,2,7
O=C(COC(=O)c1cccc(OC(F)F)c1)NCC1CCCO1 (stereo unspecified),0,0,-1,-5
COc1cccc(C(=O)NC2CC3CCCC(C2)N3CC(=O)Nc2ccc(N(C)C)cc2)c1 (stereo unspecified),27*,-2,1,3
CNC(=S)c1cc(C(C)(C)C)c(O)c(C(C)(C)C)c1,0,2,-2,15
CC1CCCC(NS(=O)(=O)c2ccc3c(c2)OCCO3)C1C (stereo unspecified),5,-4,-7,1
O=C1c2cccc3c([N+](=O)[O-])ccc(c23)C(=O)N1c1ccccn1,-7,-2,-11,11
O=C(CSc1nc2ccccc2n1CC(=O)N1CCCCC1)N1CCCCC1,0,0,-1,-3
COc1cc(Cl)ccc1OC1(C)CCN(Cc2cccc(OC)c2OC)C1 (stereo unspecified),.,2,.,.
C=CCn1c(SCc2csc(-c3ccc(Cl)cc3)n2)nnc1-c1ccccc1OC,0,1,-4,8
CCOC(=O)C1=C(COC(=O)C(CC)Oc2ccccc2)NC(=O)NC1C (stereo unspecified),-3,0,-1,-3
COc1ccc(CS(=O)c2nc(C)cc(C)c2S(C)(=O)=O)cc1 (stereo unspecified),2,2,-1,2
CCOc1cc2c3c(c1)C(C)=CC(C)(C)N3C(=O)C2=O,13*,0,8,.
O=C(CSc1nc(-c2ccccc2)nn1C(=O)c1ccccc1)Nc1cccc([N+](=O)[O-])c1,0,1,0,41*
SMILES,LANA-H2B inh,iPSC survival up,DAGLB inh,HDAC3 inhib
Cc1nn(C)cc1C(C)NC(=O)c1cc(COc2c(F)cccc2F)on1 (stereo unspecified),-3,-2,1,-1
O=S(=O)(Nc1nccs1)c1ccc(Br)cc1,2,-1,0,7
Cc1ccc(S(=O)(=O)N[C@H](C(=O)N2CCC(C(=O)N3CCC[C@H]3C(=O)O)CC2)C(C)C)cc1,.,0,2,.
N#CCC(=O)Nc1ncc(Cc2ccccc2Cl)s1,33*,-1,5,-3
CC1CCCN(S(=O)(=O)CCNC(=O)c2ccccc2)C1 (stereo unspecified),-6,0,-1,11
CCOc1ccc(-c2c(C#N)c(N)nc3sc(C(=O)c4ccccc4)c(N)c23)cc1,11*,0,2,-4
